# Most compounds without a hit are left out; they make up all but 19% or so of the library.
# SW480 rerep – A quantitative high throughput screen for small molecules that induce DNA re-replication in SW480 colon adenocarcinoma cells; AID 624297, 2012; 340,000 compounds, 1.8% hits; Potency, µM (doses to about 46.1 µM), for the others: at the highest dose re-replication activation, most hits filed as activators; SW480 DNA re-replication, Hoechst DNA content imaging, 48 h; also: potency is read from the fitted curve at half-maximal effect; % of control where 0% means no effect; nearly all actives have a fitted effect of over 55% in size
#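 Readout is total intensity of Hoechst-stained nuclei, excited at 405 nm and collected at 500-530 nm. Compound treatment lasted 48 hr at 37 C in 5% CO2 before staining.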
# TDP1 cell CPT – qHTS for Inhibitors of human tyrosyl-DNA phosphodiesterase 1 (TDP1): qHTS in cells in presence of CPT; chicken DT40 Tdp1-/-;hTDP1 cells + 20 nM CPT, ATP luminescence, 48 h; AID 686979, 2013; Potency, µM (series often up to 46.2 µM), inactives show top-dose activity change, negative = growth inhibition, most hits filed as inhibitors; 420,000 compounds, 12% hits; also: potency is read from the fitted curve at half-maximal effect; % is scaled to controls: 0 for no effect and ±100 for the full control effect; nearly all actives have a fitted effect of over 55% in size
#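 Chicken DT40 Tdp1-/- cells stably complemented with human TDP1 were seeded at 400 cells/well in medium containing 20 nM camptothecin, exposed to pin-transferred compounds, and grown at 37 °C for at least 48 hr. Viability was read as ATP luminescence.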
# IL1B secr inh – qHTS for Inhibitors of Inflammasome Signaling: IL-1-beta AlphaLISA Primary Screen. THP-1 LPS/ATP IL-1B secretion, AlphaLISA, 16 h; stronger effect = lower value. activity change, % at 57.5 µM. 360,000 compounds, 4.7% hits. AID 743279, 2014; in the data active = activity change below about -50%; inconclusive = mostly about -30% to -49%; also: % is scaled to controls: 0 for no effect and ±100 for the full control effect
#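 Secreted IL-1B measured by AlphaLISA bead assay after 16 h compound exposure of THP-1 cells; compounds (final up to 57.5 uM) added 1 h before LPS (250 ng/mL) and ATP (1.25 mM) stimulation; lower signal means less secretion.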
# Chronic BCR inh – qHTS Assay to Find Inhibitors of Chronic Active B-Cell Receptor Signaling; ABC-DLBCL IkBa-CBG/CBR reporter, luminescence ratio, 4 h; 340,000 compounds, 0.05% hits; Potency, µM (series often up to 46.1 µM), without a hit: at the highest dose activity change, negative = inhibition, actives largely listed as inhibitors; AID 493014, 2011; active = well fitted inhibition curve with a large enough effect in the signal ratio, with a control signal flat, not every such curve was filed as active; inconclusive = small, poorly fitted or top-dose-only effect, or effect the other way, or a change in a side signal; the % refers to the signal ratio;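 also: potency is read from the fitted curve at half-maximal effect; plate controls were basal doxycycline-induced cells for no effect and cells given 10 µM MG132 for full effect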
#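 TMD8 ABC-DLBCL cells carrying doxycycline-inducible green luciferase fused to IkappaBalpha plus unfused red luciferase were exposed to compounds (up to 46 uM) for 4 hrs at 37C. Activity came from the overlap-corrected green/red luminescence ratio.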
# MCF10A rerep – A quantitative high throughput screen for small molecules that induce DNA re-replication in MCF 10a normal breast cells; 350,000 compounds, 2.9% hits; MCF 10A DNA re-replication, Hoechst nuclear intensity, 48 h; Potency, µM (doses to about 46.1 µM), for the others: top-dose activity, positive = re-replication, hits mostly activators; also: potency is read from the fitted curve at half-maximal effect; % of control where 0% means no effect; nearly all actives have a fitted effect of over 50% in size
# DT40 TDP1 no CPT – qHTS for Inhibitors of human tyrosyl-DNA phosphodiesterase 1 (TDP1): qHTS in cells in absence of CPT | DT40 Tdp1-/- hTDP1 cells, no CPT, ATP luminescence, 48 h | Potency, µM (top dose mostly 46.2 µM), for inactives: at the highest dose activity change, negative = growth inhibition, usual class: inhibitors | 420,000 compounds, 15% hits; also: potency is read from the fitted curve at half-maximal effect; % is scaled to controls: 0 for no effect and ±100 for the full control effect; nearly all actives have a fitted effect of over 55% in size
#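 Growth of hTDP1-complemented DT40 Tdp1-knockout cells is measured by ATP luminescence after at least 48 hr compound exposure at 37 °C, with DMSO substituting for the 20 nM CPT used in the parallel screen.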
# Starred values were filed as active, the others as inactive; ? = inconclusive; · = no result shown; [ ] = dose if it differs, or a comment. Unless noted, calls follow the shape of the dose curve; as a rule, active = well fitted curve in the direction sought with a large enough effect; inconclusive = small, poorly fitted or top-dose-only effect, or another doubt; inactive = no such curve, though single readings can be large; an effect the other way counts as inactive or inconclusive.
SMILES,SW480 rerep,TDP1 cell CPT,IL1B secr inh,Chronic BCR inh,MCF10A rerep,DT40 TDP1 no CPT
CCC(=O)N1CCc2cc(S(=O)(=O)N3CCN(c4ccccn4)CC3)ccc21,-1.1%[9.22 µM],?,-5.2,-26.6%,-17.9%,11.6µM*
CCOC(=O)N1CCN(C(=O)/C=C/c2ccc([N+](=O)[O-])cc2)CC1,?,-6.3%,-6.5,-2.0%,-0.6%,-21.1%
CC1=C(C(=O)N(C(C)C)C(C)C)CC(CC(=O)NC2CCCCC2)C(=O)N1CCC1=CCCCC1 (configuration not stated),·,?,-14.5,·,·,23.1µM*
CC(C)(C)OC(=O)N1CCC(c2c(C(=O)N3CCN(c4ccc(Cl)cc4)CC3)cnn2-c2ccc(F)cc2F)CC1,·,?,·,·,·,16.4µM*
COc1ccc(N2C(=O)c3cccc4cccc(c34)C2=O)cc1,13µM*,-4.2%,2.5,-1.5%,2.5%,6.6%
Cc1ccc(NC(=O)CN(C)S(=O)(=O)c2ccc(Cl)s2)c(O)c1,-3.5%,?,-12.2,-3.1%,2.0%,-28.5%
O=C(Cn1cnc2sc3c(c2c1=O)CCCC3)NCC(=O)Nc1c(F)cccc1F,16.4µM*,-17.8%,10.9,1.8%,-2.8%,18.1%
Cc1cccc(CC(Cc2nc3ccccc3[nH]2)c2nc3ccccc3[nH]2)c1 (configuration not stated),20.3%,16.4µM*,-75.5*,?,?,?
CC(C)c1ccc(/C=C/C2=NNC(=O)CC2)cc1,?,18.4µM*,14.6,?,?,11.6µM*
CC(C)(C)c1ccc(C(=O)COC(=O)CN2C(=O)NC3(CCCC3)C2=O)cc1,-3.9%,?,7.0,4.5%,3.1%,-21.4%
COC(=O)C1=C(C(=O)OC)[C@@H]2N(C)c3ccc(OC)cc3[C@@]23C[C@@H](C(=O)OC)N(C(=O)c2ccc(Br)cc2)C3=N1,3.3%,?,9.4,1.3%,?,25.9µM*
CCc1cc(=O)oc2c3c(cc(OCC(=O)NCCN4CCOCC4)c12)OC(C)(C)CC3,-6.1%,-8.6%,-0.2,2.5%,19.6%,?
O=C(NCCc1cscn1)C1CCC(=O)N(Cc2ccc(Cl)cc2)C1 (configuration not stated),-0.8%,4.3%,8.2,0.2%,-7.6%,-5.0%
O=C(c1ccc(S(=O)(=O)N2CCCC2)cc1)N1CCN(Cc2ccc3c(c2)OCO3)CC1,-4.0%,?,-19.2,1.7%,0.5%,16.4µM*
FC(F)(F)c1nc2nccnc2[nH]1,·,-12.8%,0.0,·,·,?
CCc1ccc(OCC(=O)Nc2ccc3oc(=O)ccc3c2)cc1,-0.5%,11.4%,4.5,-8.5%,0.5%,2.7%
N#CC(c1ccc(Cl)cc1)c1c(Cl)cc(-n2ncc(=O)[nH]c2=O)cc1Cl (configuration not stated),-3.1%,1.5%,·,·,?,0.0%
CN(C(=O)C1CCN(S(=O)(=O)c2cccs2)CC1)c1ccccc1,5.3%,?,6.1,0.0%,-13.3%,16.4µM*
O=C(COC(=O)C1CCC1)NCc1ccc(Cl)cc1Cl,-5.1%,6.8%,-6.6,0.8%,1.3%,-8.0%
O=S(=O)(c1cccc(NC(=S)N2CCN(c3ccc(F)cc3)CC2)c1)C(F)F,18.4µM*,?,-3.3,?,?,-66.5%
CCn1cc(C(=O)N(C)c2cc(C)ccc2OC)c2cc(OC)c(OC)cc2c1=O,-1.3%,-16.6%,?,-0.4%,-4.9%,-11.4%
C=CCn1c(=NC(=O)c2ccccc2[N+](=O)[O-])sc2cc(S(C)(=O)=O)ccc21,-7.5%,16.4µM*,-1.7,2.4%,?,20.6µM*
c1ccc2c(Nc3ccc4c(c3)OCCO4)c3c(nc2c1)CCC3,?,23.1µM*,12.6,?,?,14.6µM*
COc1ccc(N(CC(=O)N2CCN(c3ccc(F)cc3)CC2)S(=O)(=O)c2c(C)nn(C)c2C)cc1,·,?,·,·,·,23.1µM*
CCOc1cccc(-c2cc(NCCc3ccccn3)n3nccc3n2)c1,·,?,5.7,·,·,?
SMILES,SW480 rerep,TDP1 cell CPT,IL1B secr inh,Chronic BCR inh,MCF10A rerep,DT40 TDP1 no CPT
FC(F)Oc1ccc(NC(=S)NCc2ccccc2)cc1Cl,?,15.8µM*,-88.7*,3.5%,15.2%,?
CCc1nc2ccccc2c(C(=O)OCC(=O)Nc2ccc(S(=O)(=O)N3CCOCC3)cc2)c1C,7.4%[9.22 µM],14.1µM*,-1.1,?,39.8%,?
Cn1nnnc1SCCCNCc1cc(Cl)ccc1OCc1ccccc1F,·,20.6µM*,·,·,·,8.2µM*
Cc1cc(C)c(S(=O)(=O)Nc2ccc3c4c(cccc24)CC3)c(C)c1,?,-101.0%,9.8,?,0.366µM*,3.66µM*
CC(C)(C)C(=O)Nc1cccc(C(=O)OCc2cc(=O)n3nc(C4CC4)sc3n2)c1,·,?,·,·,·,18.4µM*
O=C(Nc1cccc(C(F)(F)F)c1)Nc1ccc2nc([C@@H]3O[C@H](CO)[C@@H](O)[C@H](O)[C@H]3O)[nH]c2c1,·,10.5%,21.1,·,·,5.7%
CC(C)NC(=O)N1CCC2(CC1)CCN(C(=O)c1csnn1)CC2,·,21.3%,·,·,·,-3.8%
COc1cc(/C=C/C2=NNC(=O)CC2)cc(OC)c1OC,1.6%,-7.2%,-6.9,-7.0%,3.8%,18.7%

# From PubChem BioAssay
